This passage reports PBM binding z-score results from the supplement of paper PMC6555819.

This test concerns VDR:RXRa (NR concentration 270 nM, RXRa partner concentration 90 nM). Put plainly: PBM binding z-score (relative to random genomic background probes); higher = stronger binding; sequences stand for … in GC…GCGATTGACAGCGTAGAATGAAGG
How it is done:
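Protein-binding microarray (Agilent 4x180K custom design, double-stranded 60-nt probes: 5' GC cap, 34-nt variable region, 24-nt constant primer region; full probe sequence given). Purified or IVT nuclear receptor:RXRα heterodimers (3:1 NR:RXRα, mostly 270:90 nM) or homodimers were incubated for 1 h in PBS with 2% milk and no ligand, then detected with Alexa488 antibodies. Fluorescence from o1-orientation probes (~5 replicates averaged) was converted to z-scores against 500 random hg19 background probes. Variable regions are seed direct-repeat (DR0–DR5) sites, all their single-nucleotide variants and half-site ablations.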
With TCTCGCAGGACACGAAGGTCAGAGCTTTCCAGAG, the PBM binding z-score worked out at 1.57. As for ACAGACAGGTGATGACGGTAACTCAGGCTATCAT, the PBM binding z-score was -0.308. For ATCTCCAGGTAAAGTTCAGTGAAAGATCGATAGA, the PBM binding z-score was found to be 1.83. TCATATCGGTAATACAGGTGAAAGTCGGCATCTA had a PBM binding z-score of 0.66. With CAAACTCGGTCAAGAGGTCAAAGTCCGCTTCCCG the figure was 5.41; with ATCGAAAGGTTGAGGTGAGTATAGAGAAAGGGAA, 0.543. Take CCTAGCAGGCCAATCTGGGTCACTGAAGGCTTGA: the PBM binding z-score was 0.552. The same measure for ACTCGGACGACAAAGGTCAGAGCTACGCCAGTGA: 2.76; for TAGCCTAGGTCAGATCCGGCCAGTATACGCTATA: 0.403.

In the case of TCTGCTAGTTCAACGATGGTCAGCTAATCTGCTA, the PBM binding z-score was determined as 0.196. Turning to CCTACTGGGCCAAAAAGGTCATTTATGCCGATAA, the PBM binding z-score worked out at 4.44. With CTCGAATGGTCGTGCTCAGGTGAGTATACCAAAC the figure was -0.155; with TATACAGGGTCAGAGGCCAGAGTACGAATGTCGA, 3.24; with ACTTACGGGTCAGCGAGGTTATAGCACGCGTATA, 6.97. The same measure for AATACCGGGTCACTAGGCCAGAGTAGGTACGAAT: 3.03; for TCATATAGGTAAATGGTGAAAGTCGGTGTGGTAA: 0.561.

For the sequence AGTCAAAGTTCACTAGGTAACGAAAGATTCAGCT, the PBM binding z-score came to 3.25.

Sequence TCGAGTAGGTTAGTCGGGGCATGCAGCCAACATA came in with a PBM binding z-score of 1.24.

On to ATCTCTATGTAAAGATAGTTCAGTGAATGCAAAT, for which the PBM binding z-score was 0.557. For the sequence ATCTCCAGGTAAAGATAGTTCAGTGAATGCAAAT, the PBM binding z-score was determined as 0.845. The same measure for ATATGTAGGTTATCGGGTAATTCAGTTTGCGCAT: 1.54; for CTCGAAAGGTCGTGCTCAGGTGATTATACCAAAC: 3.58; for TCTATTAGTTGAAGGGCAACCTACGAGTCCGTTT: 0.986.

With CCGACAGGGGCAGAAAGGTTACCATACCATCCGG, the PBM binding z-score was 1.75. With CCTACTGGGCCATCAGGTTATTGATATCAACGTT the figure was 0.0822; with GCAGACAGGGGAAACGCAGGTAACTCAGGGTGGC, -0.768; with CCAGACAGGTGAAAGGTAACTCATTCTGGTACGC, 0.817. Sequence ATATGTAGGTTACATCCGGGTCATTCCGGCTATG had a PBM binding z-score of 3.88.

GCATATAGGTAATACAAGGTGAAAGCCCGATTGT: the PBM binding z-score came out at 0.178.

TTTATTAGTTGAAGGGCAACCGACGAGTCCGTTT: the PBM binding z-score is 1.17. ATCTATAGGTAACAAGTTCAGTGAAAGAGAGGAC came in with a PBM binding z-score of 2.43.

Regarding TAGCCTAGGCCATGCGGGCCAGTATAGTGTCGGC, the PBM binding z-score is -1.04. Sequence ATCTCTAGGTAAAAGGTCAGTGAATCCCGAGGAT showed a PBM binding z-score of 2.51. On to AGAACGAGGGCAATGAGTTGATAGCTCGGGTGGC, for which the PBM binding z-score amounted to 4.8. With TTACCAACGTGAGCTGAGGTCGTTGATCCAACTC the figure was 1.21. For TCAGAGAGGTGAAGGTAACTCAGGTACGCAGTCG, the PBM binding z-score is 0.999. With TTACCAAGGTGAAGGTCGTCGATCCCTCTGTAGA the figure was 1.09; with AGAATGAGGTTATTCGTAGATCAGGGAAGAAAGT, 1.78. The same measure for CCTCGGAGGATAACAGGAGGTCAGAGCTGCCAGA: 1.5; for TCTTGTAGATCAACAGGACGTTAAGAAAGATCGA: 0.305.
